Outcome data for 121 molecules are collected here from PubChem BioAssay AID624300 (Southern Research Specialized Biocontainment Screening …, 2012).

The structures appear in SMILES notation. The whole screen tested about 2,400 compounds, of which about 360 (15%) were called active.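 Rule for the calls: active = viability falls under 70% at one or more tested concentrations, taken as toxicity; inactive = viability stays over 70% at every dose.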 Not all results are given here. Entries with a potency or affinity are not part of this list.

The test in a line: HeLa cell cytotoxicity, dose response, cytotoxicity control for MgcRacGAP inhibitor project (AID 624300). The conditions noted are these: CellTiter-Glo luminescence, 24 h; series mostly up to 100 µM.
`C=CCn1c(SCC(=O)Nc2ccc(N(C)C)cc2)nnc1-c1cccc(C)c1`: the result was inactive.
Turning to `COc1ccc(NC2CCCN(C(=O)CCC3=NNC(=O)CC3)C2)cc1` (stereo unspecified), the outcome was inactive.
For `COc1ccc(N2CCN(S(=O)(=O)c3c(C)nc4scc(C)n4c3=O)CC2)cc1`, the molecule was called inactive.
Regarding `N/N=C(\Cc1cscn1)c1ccc(O)cc1O`, the molecule was called inactive.
As for `O=C(CN1CCN(c2ccc(O)cc2)CC1)Nc1ccc2c(c1)OCCCO2`, the molecule was called inactive.
For `Nc1nc2c(s1)CCc1ccccc1-2`, the outcome was inactive.
As to `COc1ccc2c(C)cc3n[nH]c(=S)n3c2c1`, the result was inactive.
Turning to `NNc1ccc([N+](=O)[O-])c2[nH][nH]c(=O)c12`, the result was inactive.
`COc1cc(/C=N/Nc2cc(C)nc(NS(=O)(=O)c3ccccc3)n2)ccc1O`: the molecule was classed as inactive.
With `Oc1ccc(C=NNc2nc3ccccc3s2)c(O)c1`, the result was inactive.
With `COc1ccc(-c2cnnc(N/N=C/c3ccc(O)c(O)c3)n2)cc1`, the molecule was classed as inactive.
Regarding `CCN(CC)c1ccc(/C=N/Nc2nc(C)cc(C)n2)c(O)c1`, the outcome was inactive.
For `CN(C)c1ccc(/C=N\Nc2ccccn2)cc1`, the result was inactive.
Turning to `Cc1nc2ccccc2nc1N/N=C/c1ccc(O)cc1`, the molecule was called inactive.
Regarding `COc1ccc(NCc2ccsc2)cc1`, the outcome was inactive.
With `COc1ccc(NC2CCCN(C(=O)CN3CCOC3=O)C2)cc1` (stereo unspecified) the entry was “inactive”.
Consider `CC1(C)CC(=O)C(C=Nc2ccc(N)cc2)=C(O)C1`, for which the outcome was inactive.
With `COc1cc(/C=C/C(=O)OCC(=O)N2CC3(C)CC2CC(C)(C)C3)ccc1O` (stereo unspecified), the molecule was called inactive.
For the molecule `Cn1c(=O)c2[nH]c(=S)n(Cc3ccccc3)c2n(C)c1=O`, the outcome was inactive.
On to `Cn1c(=O)[nH]c(=O)c2c1[nH]c(=S)n2CCCc1ccccc1`, for which the result was inactive.
On to `CN(C)c1ccc(NC(=S)NCC2CCCO2)cc1` (stereo unspecified), for which the outcome was inactive.
`Cc1sc2ccc3sccc3c2[n+]1C`: the result was inactive.
As for `Cc1cc(N(C)C)ccc1N=Nc1ccc(N)cc1`, the call was inactive.
With `O=C(CN1CCN(c2ncccn2)CC1)N1CCCC1` the entry was “inactive”; with `Cc1ccccc1SCC(=O)OCC(=O)Nc1ccc(N(C)C)cc1`, “inactive”.
Take `CC(C)c1nc(SCC(=O)Nc2ccc(N(C)C)cc2)c2ccccc2n1`: the molecule was called inactive.
Consider `Cc1nc2ccc(C(=O)Nc3ccc(N(C)C)cc3)cc2s1`, for which the outcome was inactive.
`CCn1c(SCC(=O)Nc2ccc(N(C)C)cc2)nnc1-c1cccc(C)c1`: the result was inactive.
Consider `COc1cc(/C=N/NC(=O)CNc2n[nH]c(=O)[nH]c2=O)ccc1O`, for which the molecule was called inactive.
As to `CSc1ccc(CN2CCC(N3CC(C)OC(C)C3)CC2)cc1` (stereo unspecified), the molecule was called inactive.
For the molecule `C=CCn1c(SCC(=O)c2ccc(O)c(O)c2)nnc1-c1cccc(OC)c1`, the molecule was called inactive.
In the case of `CCn1c(CSc2nc3ccccc3s2)nnc1SCC(=O)c1ccc(O)c(O)c1`, the molecule was called inactive.
In the case of `CN(C)c1ccc(NS(=O)(=O)c2ccc(Cl)cc2)cc1`, the molecule was classed as inactive.
For the molecule `CS(=O)(=O)N1CCN(C2C3CC4CC(C3)CC2C4)CC1` (stereo unspecified), the outcome was inactive.
Next, `COc1cc(/C=N/NC(=O)c2ccc(-n3cccc3)cc2)ccc1O`: “inactive”; `O=C(N/N=C/c1ccc(O)cc1)c1cccc(C(F)(F)F)c1`: “inactive”.
In the case of `Fc1ccc(CN2CCN(C(c3ccccc3)c3ccccc3)CC2)cc1`, the call was inactive.
`COc1cc(/C=N\NC(=O)c2ccc(Cn3nc([N+](=O)[O-])c(Cl)c3C)o2)ccc1O`: the molecule was classed as inactive.
As to `O=C(O)c1cc(N2C(=O)C=CC2=O)cc(N2C(=O)C=CC2=O)c1`, the molecule was classed as inactive.
For `Oc1ccc2c(ccc3[nH]cnc32)c1`, the outcome was inactive.
Next, `Nc1ccc2[nH]c(=S)[nH]c2c1`: “inactive”; `Cc1ccc(Nc2n[nH]c(=S)s2)cc1`: “inactive”; `COc1ccc(N2CCN(c3ccc(C(N)=O)cc3[N+](=O)[O-])CC2)cc1`: “inactive”.
As to `Cc1sc2ncnc(N(C)CCc3ccccn3)c2c1C`, the result was inactive.
Take `CCOC(=O)c1c(C)[nH]sc1=S`: the molecule was called inactive.
On to `CCN(CC)c1ccc(NC(=O)CSC(=O)c2ccccc2)cc1`, for which the molecule was called inactive.
Next, `CCN(CC)c1ccc(NC(=O)C2CCCC2)cc1`: “inactive”; `CCN(CC)c1ccc(NC(=O)Nc2ccccc2)cc1`: “inactive”; `CCN(CC)c1ccc(/C=N/O)cc1`: “inactive”.
In the case of `CCN(CC)c1ccc(/C=N/N2CCOCC2)c(O)c1`, the call was inactive.
For the molecule `CN(C)c1ccc(/C=N/N2CCN(Cc3ccccc3Cl)CC2)cc1`, the outcome was inactive.
For `CCOc1cc(/C=C2\SC(=O)N=C2N)ccc1O`, the molecule was called inactive.
With `C=CCN(CC=C)C(=O)C1CCN(Cc2ccc(OCc3ccccc3)cc2)CC1` the entry was “inactive”; with `COc1ccc(N2CCN(C(=O)NC3CCCCC3)CC2)cc1`, “inactive”.
Take `CC1=CC(C)(C)N(C(=O)CNC2CCCC2)c2cc(C)ccc21`: the outcome was inactive.
For `COc1cc(/C=N\NC(=O)c2c(C)nc3cc(C)ccn23)ccc1O`, the call was inactive.
As to `CN(C)c1ccc(NC(=O)CN2C(=O)c3ccccc3C2=O)cc1`, the call was inactive.
Regarding `O=C(NN=Cc1ccc(O)cc1O)c1ccccc1NS(=O)(=O)c1cccs1`, the outcome was inactive.
Next, `COc1ccc(O/C(=N\S(=O)(=O)c2ccccc2)c2ccccc2)cc1`: “inactive”; `O=C1C(Cl)=C(NCCc2ccccc2)C(=O)c2ccccc21`: “inactive”.
Next, `COc1ccc(Nc2ccc3ccccc3c2)cc1`: “inactive”; `O=S1(=O)N=C(Nc2ccc(O)cc2)c2ccccc21`: “inactive”; `COc1ccc(C=C2C(=O)c3ccccc3C2=O)cc1O`: “inactive”.
With `O=C(CNC(=O)c1cccnc1)N/N=C/c1ccc(O)cc1O`, the result was inactive.
With `COc1cc(/C=C/C(=O)OCC(=O)c2ccc[nH]2)ccc1O`, the call was inactive.
As to `COCCNCC(=O)Nc1nc(C)cs1`, the outcome was inactive.
For `Cc1ccc(CNc2ccc(N3CCOCC3)cc2)s1`, the molecule was called inactive.
As for `CN(C1CCCCC1)S(=O)(=O)c1cccc2nsnc12`, the outcome was inactive.
Regarding `COc1cc(/C=N/NC(=O)C2CCN(CC(O)COCc3ccccc3)CC2)ccc1O` (stereo unspecified), the result was inactive.
Regarding `COc1cc(/C=N/NC(=O)CNC(=O)c2ccco2)ccc1O`, the molecule was classed as inactive.
`O=C(/C(=C/c1ccccc1)n1cncn1)c1ccc(Cl)cc1Cl`: the outcome was inactive.
On to `COc1cc(-c2nc3cnccn3c2Nc2ccc(C)cc2)ccc1O`, for which the molecule was classed as inactive.
For `Cc1ccn2c(Nc3ccc4c(c3)OCO4)c(-c3ccc(O)cc3)nc2c1`, the molecule was called inactive.
For `CCOc1ccc(N)cc1OC`, the result was inactive.
On to `Cc1cc(Cl)cc2sc(=S)[nH]c12`, for which the outcome was inactive.
Next, `NC(=S)N/N=C/c1cccc(O)c1O`: “inactive”.
`O=C(CNc1ccc2c(c1)OCO2)N/N=C\c1ccccc1Cl`: the molecule was called inactive.
For the molecule `Cc1ccc(C2CC(=O)N3CN(c4ccc(Br)cc4)CSC3=C2C#N)o1` (stereo unspecified), the molecule was classed as inactive.
Take `OC1CCN(C(=S)Nc2ccc(Nc3ccccc3)cc2)CC1`: the call was inactive.
With `Nc1ccc(N2CCN(c3ccc(Cl)c(Cl)c3)CC2)cc1`, the outcome was inactive.
As to `CCN(Cc1ccncc1)Cc1ccc(OC)c(OC)c1`, the outcome was inactive.
With `COc1ccc(NC2CCCN(C(=O)COc3ccc(Cl)cc3C)C2)cc1OC` (stereo unspecified) the entry was “inactive”; with `COc1ccc(NC(=O)n2ncc3c(C)cccc32)cc1OC`, “inactive”; with `CCCC(=Nc1ccc(N)cc1)C1=C(O)C(C(=O)OC)C(C)(C)CC1=O` (stereo unspecified), “inactive”.
On to `COc1ccc(N2CCN(C(CNC(=O)CC(C)(C)C)c3ccc4c(c3)OCO4)CC2)cc1` (stereo unspecified), for which the molecule was called inactive.
Turning to `COC(=O)NCC(c1ccc2c(c1)OCO2)N1CCN(c2ccc(OC)cc2)CC1` (stereo unspecified), the outcome was inactive.
On to `COc1cc2c(cc1N)-c1ccc(N)cc1C2=O`, for which the result was inactive.
As to `COc1cc(/C=C/CN2CCN(Cc3ccc(C)o3)C(CCO)C2)ccc1O` (stereo unspecified), the outcome was inactive.
On to `COc1ccc(/C=N/NC(=O)c2cc[n+]([O-])cc2)cc1O`, for which the outcome was inactive.
For the molecule `Cc1ccc(O)c(C=Nc2ccc3[nH]ncc3c2)c1`, the outcome was inactive.
Consider `Nc1ccc2nc(C3CCCCC3)[nH]c2c1`, for which the molecule was classed as inactive.
Next, `CCOC(=O)C1Nc2ccc(C(=O)O)cc2C2C=CCC12` (stereo unspecified): “inactive”; `CCOc1cc(/C=N/N2CCN(Cc3ccccc3)CC2)ccc1O`: “inactive”.
Consider `Cc1sc2nc(CN3CCOCC3)nc(N3CCOCC3)c2c1C`, for which the result was inactive.
Next, `O=S(=O)(Nc1ccccc1F)c1cccc(NC(=S)NCCN2CCOCC2)c1`: “inactive”.
For `CCN(CC)c1ccc(NC(=O)CN(C)Cc2cccs2)cc1`, the result was inactive.
Turning to `O=C1/C(=C\c2ccccc2)CN(C(=O)CCN2CCCCC2)C/C1=C/c1ccccc1`, the molecule was classed as inactive.
As for `CN(C)S(=O)(=O)c1cc(NC(=O)CNCCN2CCOCC2)ccc1Cl`, the call was inactive.
As to `COc1cc(/C=N/NC(=O)c2cc(C)oc2C)ccc1O`, the molecule was called inactive.
Next, `COC(=O)/C(=C/Nc1ccc(O)cc1)[N+](=O)[O-]`: “inactive”.
Take `Nc1ccc2c(c1)Cc1cc(N)c(Cl)cc1-2`: the result was inactive.
For `COc1cc(C(C)n2nnc3ccccc32)ccc1O` (stereo unspecified), the molecule was classed as inactive.
For `COc1ccccc1OCCCCCCN1CCOCC1`, the result was inactive.
Regarding `COCCNC(=S)Nc1cc(OC)c(OC)cc1C#N`, the molecule was called inactive.
Take `Cc1cc(O)ccc1Nc1nc(-c2cccs2)cs1`: the result was inactive.
With `NS(=O)(=O)c1ccc(Nc2nc(-c3ccc(O)cc3)cs2)cc1`, the call was inactive.
In the case of `Cc1ccnc(Nc2nc(-c3ccc(O)cc3)cs2)c1`, the result was inactive.
As for `Cc1cc(NS(=O)(=O)c2ccc(Nc3nc(-c4ccc(O)cc4)cs3)cc2)no1`, the outcome was inactive.
Next, `CC(=O)Nc1cccc(-c2csc(NCc3ccccc3)n2)c1`: “inactive”; `Cc1nc2ncccn2c1-c1csc(Nc2ccc(O)cc2)n1`: “inactive”.
`Oc1ccc(-c2csc(Nc3ccccn3)n2)cc1`: the molecule was called inactive.
For the molecule `CC(C)Oc1ccc(OCCn2c(=S)[nH]c3c(N)ncnc32)cc1`, the molecule was classed as inactive.
In the case of `CSc1ccccc1NC(=O)CN(C)C(C)C(=O)NCc1ccc2c(c1)OCO2` (stereo unspecified), the result was inactive.
As for `COc1cc(/C=C/C(=O)OCC(=O)Nc2ccc3c(c2)OCO3)ccc1O`, the call was inactive.
On to `Nn1c(=S)[nH]c2sc3c(c2c1=O)CCCC3`, for which the result was inactive.
With `Cc1cc(C)c(OCC(O)CN2CCN(C(=O)c3ccccc3)CC2)c(C)c1` (stereo unspecified) the entry was “inactive”; with `COc1nc(Nc2ccc(O)cc2)nc(OC(C(F)(F)F)C(F)(F)F)n1`, “inactive”; with `O=C(c1cccc(F)c1)N1CCN(Cc2cccc(Br)c2)CC1`, “inactive”.
With `OCCN1CCN(C(=S)Nc2cccc(C(F)(F)F)c2)CC1`, the result was inactive.
For `N#CC1=C(S)N(c2ccc(F)cc2)C(c2cccs2)NC1=O` (stereo unspecified), the result was inactive.
Take `O=C(O)c1ccc(-c2ccc(/C=c3/sc4nc5ccccc5n4c3=O)o2)cc1Cl`: the result was inactive.
